High-throughput results (PubChem BioAssay)
JMJD2A Tudor: inhibitors of human JMJD2A Tudor domain; O75164; AlphaScreen JMJD2A-Tudor / H3K4me3 peptide binding; Potency, µM (series often up to 114 µM), for the others: at the highest dose activity change, negative = inhibition, usual class: inhibitors; actives 4.4% (n = 390,000); also: % is scaled to controls: 0 for no effect and ±100 for the full control effect; nearly all actives have a fitted effect of over 50% in size
Sfp PPTase inh: Sfp phosphopantetheinyl transferase inhibition; Q9F4F7; Biochemical Sfp PPTase activity, qHTS; Potency, µM, without a hit: largest response in the series, negative = inhibition, hits mostly inhibitors; actives 3.5% (n = 310,000); AID 1490;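 also: the enzyme is Sfp with the accession as filed and its product quenches rhodamine fluorescence; 0% = enzyme reaction without inhibitor and -100% = no enzyme wells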
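After 15 min at room temperature with compound, 15 nM Sfp received 5 uM rhodamine-CoA plus 12.5 uM BHQ-2-ybbR (50 mM Hepes pH 7.6, 10 mM MgCl2). Rate came from the fluorescence difference over 30 min, ex 525/em 598 nm.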
BAZ2B inh: BAZ2B (human) inhibition; Potency, µM (highest dose often 114 µM), without a hit: at the highest dose activity change, negative = inhibition, hits mostly inhibitors; AlphaScreen BAZ2B-H3K14Ac peptide displacement; Q9UIF8; actives 4.4% (n = 360,000); also: % is scaled to controls: 0 for no effect and ±100 for the full control effect; nearly all actives have a fitted effect of over 60% in size
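Protein-peptide AlphaScreen: BAZ2B 50 nM, b-H3K14Ac 50 nM, 1x PBS pH 7.4 + 0.01% Tween-20. Preincubation 30 min RT; cpd 30 min RT (top 110 uM); beads 20 min RT, light-protected.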
PLK1 PBD inh: inhibitors of human PLK1 polo-box domain binding | Plk1 PBD binding of FITC phosphopeptide, fluorescence polarization | Potency, µM, for the others: max response, negative = inhibition, usual class: inhibitors | actives 2.8% (n = 360,000); also: series mostly up to about 57 µM; % is scaled to controls: 0 for no effect and ±100 for the full control effect; nearly all actives have a fitted effect of over 65% in size
HP1b binding inh: inhibitors of HP1-beta chromodomain binding to methylated histone tails; actives 0.56% (n = 390,000); AlphaScreen HP1-beta / biotin-H3K9me3 peptide binding; P83916; Potency, µM (titrated, usually from 114 µM), for the others: at the top dose activity change, negative = inhibition, most hits filed as inhibitors; also: nearly all actives have a fitted effect of over 70% in size
Target sequence (P83916 whole entry, looked up): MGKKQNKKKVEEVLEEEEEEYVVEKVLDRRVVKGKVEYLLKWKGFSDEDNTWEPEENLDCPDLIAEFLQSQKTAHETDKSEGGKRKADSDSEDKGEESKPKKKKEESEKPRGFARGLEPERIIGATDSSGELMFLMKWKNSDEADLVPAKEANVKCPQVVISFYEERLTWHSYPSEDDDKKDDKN
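Compound inhibition of the preformed complex between 50 nM HP1-beta and 50 nM biotinylated H3K9me3 peptide was read by AlphaScreen. Buffer was PBS pH 7.4 with 0.01% Tween-20. Incubations ran 30 min at room temperature, with 10 ug/mL donor/acceptor beads.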
G9a inh: G9a (human) methyltransferase inhibition. Q96KQ7. actives 8.8% (n = 350,000). Potency, µM (highest dose often 102 µM), inactives show top-dose activity, negative = inhibition, hits mostly inhibitors. G9a H3K9 monomethylation, AlphaScreen, 2 h; also: % is scaled to controls: 0 for no effect and ±100 for the full control effect; nearly all actives have a fitted effect of over 75% in size
Target sequence (Q96KQ7 913-1193 limits assumed): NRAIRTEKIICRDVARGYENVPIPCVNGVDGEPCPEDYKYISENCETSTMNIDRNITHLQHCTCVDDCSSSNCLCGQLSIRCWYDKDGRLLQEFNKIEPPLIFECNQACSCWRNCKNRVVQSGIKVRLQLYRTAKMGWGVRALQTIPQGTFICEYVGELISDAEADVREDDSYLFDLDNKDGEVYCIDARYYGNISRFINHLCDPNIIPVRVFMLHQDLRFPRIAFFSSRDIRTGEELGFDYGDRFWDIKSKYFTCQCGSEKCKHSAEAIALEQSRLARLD
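Readings reflect AlphaScreen signal from monomethyl-H3K9 antibody detection. HMT at 20 nM; substrate b-H3K9 500 nM; cofactor SAM 20 uM; 2 h RT reaction; compounds tested as titrations in qHTS with 15 min preincubation.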
An asterisk follows results filed as active; ? = inconclusive; / = not tested or not shown; [ ] = dose if it differs, or a comment. Shown are actives, neighbours in structure and some others; about 12% of the full set was active somewhere. Calls follow the shape of the dose curve; as a rule, active = well fitted curve in the direction sought with a large enough effect; inconclusive = small, poorly fitted or top-dose-only effect, or another doubt; inactive = no such curve, though single readings can be large; an effect the other way counts as inactive or inconclusive. Potency is read from the fitted curve at half-maximal effect.

SMILES	JMJD2A Tudor	Sfp PPTase inh	BAZ2B inh	PLK1 PBD inh	HP1b binding inh	G9a inh
O=C(NCCN1CCOCC1)c1ccc2c(c1)N(Cc1ccccc1)CCS2	?	-1.5%	-32.3%	26.7µM*	-21.4%	50.1µM*
NC(=O)CC(NC(=O)c1ccccc1)c1ccc(N2CCCCCC2)c([N+](=O)[O-])c1 (stereo not given)	44.7µM*	-7.6%	?	?	?	50.1µM*
CC(C)(C)c1ccc(C(=O)NC2=NC(c3cccc(F)c3)CC(=O)N2)cc1 (stereo not given)	10.6%	/	1.9%	/	24.1%	-1.3%[59 µM]
CC(=O)Nc1ccc(S(=O)(=O)N2CCN(S(=O)(=O)c3ccc(NC(C)=O)cc3)CC2)cc1	-5.6%	-4.7%	0.3%	-3.0%	23.9%	-23.9%
Cc1cc(C)cc(NC(=O)Cn2nnc(C(=O)Nc3cc(C)cc(C)c3)c2N)c1	-8.7%	/	/	/	30.9%	6.0%[59 µM]
Cc1cc(SCc2ccc(Cl)cc2)nc(=O)[nH]1	-19.4%	1.1%	-15.4%	-11.3%	5.2%[57 µM]	34.1%
CCN1CCOC(=O)C1CC(=O)Nc1cccc(OC)c1 (stereo not given)	-7.5%	/	-30.4%	/	3.8%	?
O=C(c1ccnc(Cl)c1)N1CCCC(Nc2ccc(F)cc2)C1 (stereo not given)	-21.9%	-2.3%	-0.3%	6.8%	20.0%	-14.5%
CCn1c(C)cc(/C=C2\SC(=O)N(CC(=O)Nc3ccc(C)c(C)c3)C2=O)c1C	-5.5%[57.1 µM]	?	0.4%[57.1 µM]	-11.6%	32.4%	17.6%
Cn1nnnc1Sc1ncnc2scc(-c3ccccc3F)c12	-14.4%	/	/	/	/	/
O=C(Cn1cc(COc2ccc3ccc(=O)oc3c2)nn1)c1ccc(O)cc1	-18.0%	/	/	-2.2%	13.6%	/
CCC(=O)c1ccc(OCC(=O)OCC(=O)Nc2c(C)n(C)n(-c3ccccc3)c2=O)cc1	-8.6%	/	2.3%	-5.1%	36.7%	-33.3%
O=C(CP(=O)(c1ccccc1)c1ccccc1)N/N=C/c1cc(Br)cc(Br)c1O	-29.8%	12.2%	5.4%	-8.6%	37.3%	29.0%[59 µM]
COc1cc(OC)c(NC2=C(c3ccc(C(F)(F)F)cc3)C(=O)c3ccccc32)cc1Cl	20µM*	/	?	/	?	?
COCCCNC(=S)Nc1cccc2ncccc12	-6.9%	-13.6%	-20.0%	26.7µM*	-9.1%	?
CCc1cc2c(N3CCCCC3)ncnc2s1	-8.3%	-24.7%	-0.5%	-2.8%	63.0%	50.1µM*
O=C(COc1ccc(/C=N/NC(=O)c2ccncc2)cc1)Nc1ccc([N+](=O)[O-])cc1	?	25.7%	-1.7%	-11.8%	18.8%	20.0%[59 µM]
O=C(O)c1cccc(-c2ccc(/C=N/Nc3ccc([N+](=O)[O-])cc3)o2)c1	-27.5%	0.4%	44.7µM*	47.3%	-21.0%	/
O=[S+]([O-])(c1ccc2nsnc2c1)N1CCN([S+](=O)([O-])c2c(F)cccc2F)CC1	-12.3%	/	/	/	/	/
CC1=C(C)/C(=N/OC(=O)c2cccc([N+](=O)[O-])c2)C=CC1=O	-28.7%	17.9%	-23.2%	4.23µM*	10.1%	10µM*
CC(C)N(Cc1nccn1C)C(=O)CC1C(=O)NCCN1Cc1ccc(F)c(F)c1 (stereo not given)	-6.2%	-5.8%	-26.0%	-17.2%	24.6%	39.8µM*
Cc1cc(=O)[nH]c(N/N=C/c2ccc(C)o2)n1	56.2µM*	?	-4.0%	6.3%	22.4%	?
CCCCc1cc(=O)oc2c(C)c(OCc3nn[nH]n3)ccc12	-20.1%	-12.6%	-17.0%	-15.1%	15.7%	50.1µM*
Cc1ccc(C)c(S(=O)(=O)N/N=C/c2ccc(F)cc2)c1	-22.5%	-29.2%	-3.7%	-17.9%	27.0%	11.2µM*
CSc1ccc(CCNC(=O)C(C)n2c(C)c3cnn(-c4ccccc4)c(=O)c3c2C)cc1 (stereo not given)	?	/	-33.7%	/	-10.3%	-25.8%[59 µM]
CCN(CC(=O)Nc1ccc(OC)cc1)C(=O)c1ccc([N+](=O)[O-])cc1	10µM*	-22.5%	5.1%	6.7µM*	12.1%	0.7%
CCOC(=O)C(=O)c1csc(NC(=O)CCSc2ccc(C)cc2)n1	-16.1%	-1.0%	/	-11.2%	23.9%	70.8µM*
COc1cc(C(=O)OCCN2CCOCC2)ccc1O	?	10.4%	4.0%	?	-7.4%	-5.4%[59 µM]
